# Assay outcomes deposited in PubChem by National Center for Advancing Translational Sciences (NCATS).
# Most compounds without a hit are left out; they make up all but 11% or so of the library.
# 3T3 cytotox = cytotoxic compounds in NIH 3T3 cells; Potency, µM (highest dose often 96.7 µM), for the others: at the top dose activity change, negative = cytotoxicity, hits mostly inhibitors; actives 4.3% (n = 94,000); AID 1345082; NIH 3T3 viability, CellTiter-Glo ATP luminescence, 48-72 h; active means well fitted curve in the direction sought with a large enough effect; inconclusive means small, poorly fitted or top-dose-only effect, or another doubt; inactive means no such curve, though single readings can be large; an effect the other way counts as inactive or inconclusive; further: on the % scale 0 is the no-effect control and ±100 the full control effect; nearly all actives have a fitted effect of over 55% in size
#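 Luminescent ATP readout (CellTiter-Glo, 10 min RT) after 48 or 72 hr compound exposure of NIH 3T3 cells seeded at 400 cells/well in 1536-well format; quantitative HTS.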
# HEK293 tox = cytotoxic compounds in HEK 293 cells; HEK 293 viability, ATP luminescence (CellTiter-Glo), 48-72 h; Potency, µM (series often up to 115 µM), inactives show at the highest dose activity change, negative = cytotoxicity, actives largely listed as inhibitors; actives 6.6% (n = 94,000); AID 1345083; active means well fitted curve in the direction sought with a large enough effect; inconclusive means small, poorly fitted or top-dose-only effect, or another doubt; inactive means no such curve, though single readings can be large; an effect the other way counts as inactive or inconclusive; further: on the % scale 0 is the no-effect control and ±100 the full control effect; nearly all actives have a fitted effect of over 60% in size
#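 HEK 293 seeded at 250 cells/well receive compound via pintool. After 48 or 72 hr at 37 degree Celsius, 5% CO2 and 95% humidity, CellTiter-Glo is dispensed and luminescence read following 10 min at room temperature.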
# NPR1 antag = human Npr1 receptor antagonism; P16066; HEK293 hNpr1 GloSensor cGMP, ANP-stimulated luminescence; Potency, µM (highest dose often 46.3 µM), for inactives: at the top dose activity change, negative = inhibition, usual class: inhibitors; actives 1.6% (n = 76,000); AID 1347048; further: on the % scale 0 is the no-effect control and ±100 the full control effect; nearly all actives have a fitted effect of over 60% in size
#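 HEK293 cells stably expressing human Npr1 and cGMP GloSensor pGS-40F, loaded 2 h with 2% GloSensor reagent, given compound 30 min at room temperature. Luminescence read before and 20 min after 0.1 nM hNppA.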
# Luciferase inh = blocks purified firefly luciferase enzyme activity. P08659. purified P. pyralis luciferase, luminescence, biochemical. Potency, µM (highest dose often 115 µM), usual class: inhibitors. actives 2.5% (n = 76,000); active means well fitted curve in the direction sought with a large enough effect; inconclusive means small, poorly fitted or top-dose-only effect, or another doubt; inactive means no such curve, though single readings can be large; an effect the other way counts as inactive or inconclusive; further: on the % scale 0 is the no-effect control and ±100 the full control effect; nearly all actives have a fitted effect of over 65% in size
#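 Purified 10nM P. pyralis luciferase with 10uM D-luciferin and 10uM ATP in 50mM Tris acetate pH 7.5, 10mM Mg acetate, 0.01% Tween-20, 0.05% BSA. qHTS titration; luminescence read by CCD imager.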
# Npr1 antag conf = hNpr1 antagonism, confirmation assay; shares compounds with NPR1 antag; HEK293 hNpr1 cGMP GloSensor luminescence, ANP-stimulated; Potency, µM (titrated, usually from 57.6 µM), inactives show top-dose activity change, negative = inhibition, actives largely listed as inhibitors; actives 76% (n = 1,400); AID 1347044; further: nearly all actives have a fitted effect of over 70% in size
# Npr2 selectivity = hNpr2 antagonism, selectivity versus Npr1 | shares compounds with NPR1 antag | HEK293 hNpr2 GloSensor cGMP luminescence, CNP-stimulated | Potency, µM (top dose mostly 57.6 µM), for inactives: at the highest dose activity change, negative = inhibition, actives largely listed as inhibitors | actives 67% (n = 1,400) | AID 1347046; further: nearly all actives have a fitted effect of over 70% in size
# Target sequence (P20594 whole entry, looked up): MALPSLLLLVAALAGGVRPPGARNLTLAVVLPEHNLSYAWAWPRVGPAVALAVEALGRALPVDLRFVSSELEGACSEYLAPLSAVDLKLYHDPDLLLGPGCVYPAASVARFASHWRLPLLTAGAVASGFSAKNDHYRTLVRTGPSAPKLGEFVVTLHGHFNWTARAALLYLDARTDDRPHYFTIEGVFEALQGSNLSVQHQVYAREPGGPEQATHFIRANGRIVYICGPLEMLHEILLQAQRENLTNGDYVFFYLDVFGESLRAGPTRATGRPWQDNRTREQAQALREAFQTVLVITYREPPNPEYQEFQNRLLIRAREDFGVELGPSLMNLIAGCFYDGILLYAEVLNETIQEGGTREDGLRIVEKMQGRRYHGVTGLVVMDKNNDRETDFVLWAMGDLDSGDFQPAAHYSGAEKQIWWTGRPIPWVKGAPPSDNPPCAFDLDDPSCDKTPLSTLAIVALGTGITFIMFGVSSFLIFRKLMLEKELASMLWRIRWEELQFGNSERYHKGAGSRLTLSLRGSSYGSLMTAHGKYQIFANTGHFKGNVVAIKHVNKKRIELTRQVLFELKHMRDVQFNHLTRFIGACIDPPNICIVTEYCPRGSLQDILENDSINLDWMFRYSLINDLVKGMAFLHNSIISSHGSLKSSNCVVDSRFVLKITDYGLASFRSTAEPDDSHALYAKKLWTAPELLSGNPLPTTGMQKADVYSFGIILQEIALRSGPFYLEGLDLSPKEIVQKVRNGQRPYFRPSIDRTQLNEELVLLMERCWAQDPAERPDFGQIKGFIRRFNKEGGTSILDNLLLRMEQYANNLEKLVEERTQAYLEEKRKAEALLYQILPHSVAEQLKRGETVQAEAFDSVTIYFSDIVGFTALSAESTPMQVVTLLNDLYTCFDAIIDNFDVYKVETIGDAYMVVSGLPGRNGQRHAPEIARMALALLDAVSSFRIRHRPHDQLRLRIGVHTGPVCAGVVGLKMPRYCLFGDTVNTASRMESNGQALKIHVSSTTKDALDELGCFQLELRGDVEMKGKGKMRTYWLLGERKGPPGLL
# FLuc counter = counter-screen for Npr1 antagonists: firefly luciferase inhibitors; shares compounds with NPR1 antag; purified FLuc enzyme, luminescence, Km substrate; Potency, µM (highest dose often 57.6 µM), inactives show top-dose activity change, negative = inhibition, actives largely listed as inhibitors; actives 0.7% (n = 1,400); AID 1347047; active means well fitted curve in the direction sought with a large enough effect; inconclusive means small, poorly fitted or top-dose-only effect, or another doubt; inactive means no such curve, though single readings can be large; an effect the other way counts as inactive or inconclusive; further: 0% is about no effect
# GloSensor cGMP = counter-screen for Npr1 antagonists: GloSensor control cell line; shares compounds with NPR1 antag; HEK293 GloSensor cGMP, SNP-stimulated, luminescence; Potency, µM (highest dose often 57.6 µM), without a hit: at the highest dose activity change, negative = inhibition, most hits filed as inhibitors; actives 69% (n = 1,400); further: on the % scale 0 is the no-effect control and ±100 the full control effect; nearly all actives have a fitted effect of over 70% in size
# * marks the source's active call; other numbers are inactive results; i = inactive; ? = inconclusive; . = no result shown; [ ] = another dose, or the depositor's remark. Unless noted, the call rests on the fitted dose curve. Potency means the concentration at half of the fitted maximal effect.
SMILES,3T3 cytotox,HEK293 tox,NPR1 antag,Luciferase inh,Npr1 antag conf,Npr2 selectivity,FLuc counter,GloSensor cGMP
Cc1ccc(N2CCN(C(=O)C3CCCN(c4cnn(Cc5ccccc5)c(=O)c4)C3)CC2)cc1 (centres undefined),?,25.1µM*,10µM*,i,17.2µM*,19.3µM*,2.4%,15.3µM*
Cn1cccc1C(=O)N1CCCCCCNC(=O)[C@@H]2CCC[C@@H]21,-11.9%,?,6.6%,i,.,.,.,.
Cc1ccc2oc([C@H]3CCN(S(=O)(=O)c4ccc(F)cc4)C3)nc2c1,?,?,?,i,.,.,.,.
COc1cccc(-c2noc(CC3CCN(C(=O)c4ccc(C)cc4)CC3)n2)c1,?,?,3.55µM*,i,4.85µM*,5.44µM*,2.3%,4.32µM*
CCN(C)Cc1cn(Cc2ccccc2)nc1-c1ccc2c(c1)OCO2,-17.1%,-3.5%,-1.1%,i,.,.,.,.
COCCNC(=O)C1CCN(Cc2ccccc2-c2ccccc2F)CC1,-13.3%,i,.,.,.,.,.,.
COc1ccc(CNC(=O)c2cc3n(n2)CC(c2ccc(Cl)cc2)OC3)cc1 (centres undefined),?,31.6µM*,22.4µM*,i,27.3µM*,21.7µM*,-6.2%,21.7µM*
C[C@@]12CCC(=O)C[C@@H]1C[C@H](OC(=O)NCc1ccccc1)CC2,?,-18.2%,.,.,.,.,.,.
COCCn1c(C)cnc1CC1CCCN(C(=O)C2(c3ccc(OC)cc3)CC2)C1 (centres undefined),-6.3%,-3.0%,-4.6%,i,.,.,.,.
COc1ccc(C2Cn3nnc(C(=O)N4CCN(C(=O)c5cccc(C)c5)CC4)c3CO2)cc1 (centres undefined),?,8.91µM*,14.1µM*,i,19.3µM*,21.7µM*,5.4%,13.7µM*
O=C(CCC1CCCN(Cc2cccn2-c2cccnc2)C1)Nc1ccccc1F (centres undefined),-20.9%,-8.6%,-4.1%,i,.,.,.,.
Cc1ncoc1C(=O)N1CCCN(Cc2ccncc2)C(c2ccccc2)CC(=O)NCC1 (centres undefined),-9.7%,i,-0.6%,i,.,.,.,.
COc1cc(Cl)ccc1C(=O)N1CCC(Cc2nc(C(C)C)no2)CC1,?,?,-19.1%,i,.,.,.,.
COC1CCN(C(=O)C(C)(C)Oc2nn(CCOc3ccccc3)c3ccccc23)CC1,?,89.1µM*,?,i,?,25µM*,-4.2%[86.2 µM],-1.4%[86.2 µM]
COc1ccccc1-n1c(=O)c(C(=O)N2CCN(C(=O)C3CCCC3)CC2)nc2cccnc21,-11.6%,4.4%,.,.,.,.,.,.
Cn1cccc1CN1CCn2c(nn(-c3ccc(Cl)cc3)c2=O)C1,?,?,.,.,?,?,13.7µM*,?
Cc1ccc(-c2cccc(C=O)c2)cc1Cl,?,0.4%[230 µM],.,.,.,.,.,.
CCCCN1CCc2[nH]cnc2C1c1cc(C)ccc1F (centres undefined),-7.2%,-27.0%,1.3%,i,.,.,.,.
COc1ccc2nc3n(c2c1)[C@@H](CNCc1ccc(C(F)(F)F)cc1)COC3,?,?,35.5µM*,i,31.4µM*,35.3µM*,-1.6%[86.2 µM],28µM*
CN(C)S(=O)(=O)N1CCC(F)(c2nc(-c3ccccc3)no2)CC1,-18.1%,?,?,?,.,.,.,.
